According to PubChem BioAssay (NCATS):
Records with an inconclusive call do not appear. Calls of active or inactive are those of the source. Unless noted, calls come from the whole dose curve; as a rule, active = well fitted curve in the direction sought with a large enough effect; inconclusive = small, poorly fitted or top-dose-only effect, or another doubt; inactive = no such curve, though single readings can be large; an effect the other way counts as inactive or inconclusive.

Experiments:
[1] = High Content Imaging Cell-Based qHTS for Inhibitors of the mTORC1 Signaling Pathway in MEF Cells (AID 2667);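 note: Tsc2-/- p53-/- MEFs stably re-expressing wild-type Tsc2 exposed 24 h; series mostly up to about 38 µM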
Method in brief: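 WT MEFs (Tsc2-/-, p53-/- re-expressing Tsc2), in DMEM + 10% FBS, were treated with compound for 24 h at 37 C. Cells were then fixed and stained for phospho-rpS6 Ser235/236 with propidium iodide as cell count. Values are % positive cells, with thresholds set against rapamycin-treated cells.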

[2] = Cytometry Cell-Based qHTS for Inhibitors of the mTORC1 Signaling Pathway in MEF cells (AID 2668);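 note: Tsc2-/- p53-/- mouse embryonic fibroblasts stably re-expressing wild-type Tsc2; percent cells positive for phospho-rpS6 Ser235/236 relative to propidium iodide stain; series mostly up to about 38 µM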
Method in brief: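 Pathway inhibition in WT Tsc2-rescued Tsc2-/-, p53-/- MEFs is measured as the Alexa-488 phospho-rpS6 to propidium iodide intensity ratio after 24 hrs of compound at 37 degree Celsius. PI-stained cell number gives viability.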

[3] = target: Ubiquitin carboxyl-terminal hydrolase 2 (Homo sapiens) (UniProt O75604); test: qHTS Validation Assay for Inhibitors of Ubiquitin-specific Protease USP2a Using CHOP2 as the Reporter (AID 463106)
Method in brief: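 USP2 core (10 nM final) was preincubated with compound 30 min at RT in pH 8.0 Tris/CaCl2/beta-ME/CHAPS buffer. Ub-CHOP2 and reporter substrate (25 nM final each) were then added, with fluorescence (Ex 485/Em 531) read after 60 min. Data were normalized to NEM full inhibition and fitted to concentration-response curves.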

[4] = target: DNA polymerase III PolC-type (Bacillus subtilis (strain 168)) (UniProt P13267); test: qHTS Validation Assay for the Inhibitors of DNA Replication in Gram-Positive Bacteria (AID 485295);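 note: reconstituted holoenzyme with PolC plus beta clamp SSB and primase; PicoGreen fluorescence of double-stranded DNA made on primed circular M13 template; series mostly up to about 57 µM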
DNA polymerase III PolC-type (Bacillus subtilis (strain 168)), sequence (P13267 whole entry, looked up): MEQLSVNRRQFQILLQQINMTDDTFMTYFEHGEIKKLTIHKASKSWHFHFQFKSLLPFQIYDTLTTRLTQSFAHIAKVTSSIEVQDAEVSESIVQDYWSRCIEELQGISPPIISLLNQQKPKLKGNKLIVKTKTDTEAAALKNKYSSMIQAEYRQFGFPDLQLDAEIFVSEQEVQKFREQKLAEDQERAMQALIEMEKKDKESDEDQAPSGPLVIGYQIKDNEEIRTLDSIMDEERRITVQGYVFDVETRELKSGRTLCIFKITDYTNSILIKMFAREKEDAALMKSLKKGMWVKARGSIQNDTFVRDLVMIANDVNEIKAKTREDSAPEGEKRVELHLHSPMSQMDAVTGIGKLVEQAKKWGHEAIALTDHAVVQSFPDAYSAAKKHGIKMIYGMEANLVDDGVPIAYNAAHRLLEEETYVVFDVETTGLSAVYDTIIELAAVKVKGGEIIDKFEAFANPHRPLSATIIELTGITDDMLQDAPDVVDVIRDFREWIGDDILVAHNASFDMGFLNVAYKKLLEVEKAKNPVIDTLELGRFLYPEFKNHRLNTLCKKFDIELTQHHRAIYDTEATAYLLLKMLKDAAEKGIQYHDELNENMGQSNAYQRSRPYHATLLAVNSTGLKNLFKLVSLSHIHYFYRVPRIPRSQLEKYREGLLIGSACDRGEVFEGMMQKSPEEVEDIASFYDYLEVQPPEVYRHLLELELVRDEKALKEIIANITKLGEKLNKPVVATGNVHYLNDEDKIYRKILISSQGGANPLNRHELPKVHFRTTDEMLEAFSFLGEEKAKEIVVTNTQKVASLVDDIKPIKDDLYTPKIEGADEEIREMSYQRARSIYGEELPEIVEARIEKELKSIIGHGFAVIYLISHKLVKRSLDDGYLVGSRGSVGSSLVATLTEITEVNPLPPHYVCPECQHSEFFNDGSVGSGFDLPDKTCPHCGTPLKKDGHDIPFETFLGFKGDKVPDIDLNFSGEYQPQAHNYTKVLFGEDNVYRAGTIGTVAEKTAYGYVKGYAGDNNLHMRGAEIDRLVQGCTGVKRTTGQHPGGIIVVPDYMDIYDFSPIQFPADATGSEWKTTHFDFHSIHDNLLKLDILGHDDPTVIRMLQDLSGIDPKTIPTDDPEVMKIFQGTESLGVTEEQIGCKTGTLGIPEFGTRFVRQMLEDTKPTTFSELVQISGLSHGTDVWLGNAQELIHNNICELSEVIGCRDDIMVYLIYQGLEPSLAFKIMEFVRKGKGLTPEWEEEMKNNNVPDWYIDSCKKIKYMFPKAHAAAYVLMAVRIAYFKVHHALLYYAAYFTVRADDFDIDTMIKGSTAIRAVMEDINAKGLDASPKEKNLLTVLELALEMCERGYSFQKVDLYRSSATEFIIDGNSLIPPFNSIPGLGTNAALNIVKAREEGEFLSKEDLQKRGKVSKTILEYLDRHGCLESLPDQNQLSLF
Method in brief: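 Primed replication of single-stranded M13Gori by a four-protein B. subtilis holoenzyme is measured at room temperature. Double-stranded product is quantified by PicoGreen fluorescence after an EDTA stop; inhibition is scaled between DMSO and EDTA controls.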

[5] = target: Tumor susceptibility gene 101 protein (Homo sapiens) (UniProt Q99816); test: qHTS Validation Assay for Iinhibitors of HIV-1 Budding by Blocking the Interaction of PTAP/TSG101 (AID 485342; calls by dose curve)
Tumor susceptibility gene 101 protein (Homo sapiens), sequence (Q99816 whole entry, looked up, the tested form may be a part): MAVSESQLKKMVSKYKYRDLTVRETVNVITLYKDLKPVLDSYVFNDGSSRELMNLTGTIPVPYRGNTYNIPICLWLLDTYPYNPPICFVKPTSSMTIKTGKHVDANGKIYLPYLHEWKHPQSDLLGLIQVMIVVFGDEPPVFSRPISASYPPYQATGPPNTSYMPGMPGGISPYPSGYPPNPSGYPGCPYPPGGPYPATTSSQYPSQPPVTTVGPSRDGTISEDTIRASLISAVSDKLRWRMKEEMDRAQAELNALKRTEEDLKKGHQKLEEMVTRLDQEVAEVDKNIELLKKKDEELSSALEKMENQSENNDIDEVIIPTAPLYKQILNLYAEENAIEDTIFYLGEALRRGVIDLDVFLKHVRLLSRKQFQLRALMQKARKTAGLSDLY
Method in brief: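 Fluorescence anisotropy measured PTAP-Tsg101 interaction. Final concentrations were 10 uM protein domain and 50 nM labeled peptide, equilibrated 20 min at room temperature.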

[6] = qHTS Validation Assay to Find Inhibitors of Chronic Active B-Cell Receptor Signaling (AID 485345; active = well fitted curve in the direction sought with a large enough effect in the main read-out, with a control signal flat, not every such curve was filed as active)
Method in brief: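 TMD8 ABC-DLBCL cells stably carrying doxycycline-inducible IkappaBalpha–green luciferase fusion plus unfused red luciferase; compounds 46 uM to 3 nM, 4 h at 37C with doxycycline. Corrected green/red luminescence ratio normalized to 10 uM MG-132 and basal cell wells; curves fitted.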

[7] = target: Beta-2 adrenergic receptor (Homo sapiens) (UniProt P07550); test: qHTS validation assay of beta-arrestin-biased ligands of beta2-adrenergic receptor (AID 485366)
Beta-2 adrenergic receptor (Homo sapiens), sequence (P07550 whole entry, looked up): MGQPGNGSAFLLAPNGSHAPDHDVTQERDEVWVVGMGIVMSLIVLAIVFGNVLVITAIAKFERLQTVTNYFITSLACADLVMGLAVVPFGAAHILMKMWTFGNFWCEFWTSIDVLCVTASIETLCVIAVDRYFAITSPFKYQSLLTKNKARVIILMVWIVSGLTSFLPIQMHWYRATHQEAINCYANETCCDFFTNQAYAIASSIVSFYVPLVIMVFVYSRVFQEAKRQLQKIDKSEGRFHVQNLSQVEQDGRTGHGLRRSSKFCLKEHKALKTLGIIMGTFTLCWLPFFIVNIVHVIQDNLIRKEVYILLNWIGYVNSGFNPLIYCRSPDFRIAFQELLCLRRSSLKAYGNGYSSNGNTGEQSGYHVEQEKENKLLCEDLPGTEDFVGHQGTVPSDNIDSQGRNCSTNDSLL
Method in brief: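 Values derive from curve-fitted %Activity of a luminescent beta-arrestin recruitment reporter; compounds tested up to 46 microM on Tango cells for 18 hr at 37 degrees C, 5% CO2.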

[8] = target: ATP-dependent 6-phosphofructokinase (Trypanosoma brucei brucei) (UniProt O15648); test: qHTS Validation Assay to Find Inhibitors of T. brucei phosphofructokinase (AID 485368); note: potency is the fitted concentration of half-maximal effect
Method in brief: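 Enzyme reaction in triethanolamine buffer pH 8.0 with 5 mM MgCl2, 0.01% Tween20 and 0.1% BSA; PFK 1.25 nM, F6P 0.5 mM, ATP 0.1 mM, 45 min RT. ADP quantified by ADP-Glo.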

[9] = target: Flap endonuclease 1 (Homo sapiens) (UniProt P39748); test: qHTS Validation Assay for the Inhibitors of Human Flap endonuclease 1 (FEN1) (AID 488816)
Flap endonuclease 1 (Homo sapiens), sequence (P39748 whole entry, looked up): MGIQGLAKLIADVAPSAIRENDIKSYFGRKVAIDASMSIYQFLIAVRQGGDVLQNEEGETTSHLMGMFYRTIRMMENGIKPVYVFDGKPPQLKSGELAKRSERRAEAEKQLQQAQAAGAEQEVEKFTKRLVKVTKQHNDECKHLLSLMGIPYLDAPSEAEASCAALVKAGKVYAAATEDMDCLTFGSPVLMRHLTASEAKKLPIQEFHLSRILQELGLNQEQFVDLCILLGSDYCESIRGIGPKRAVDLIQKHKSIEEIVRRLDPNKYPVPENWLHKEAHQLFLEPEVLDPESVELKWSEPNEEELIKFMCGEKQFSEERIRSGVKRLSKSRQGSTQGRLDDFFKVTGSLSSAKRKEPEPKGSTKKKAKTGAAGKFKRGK
Method in brief: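 Human FEN1 (10 nM) preincubated 15 min at room temperature with compounds, then flap DNA substrate added at 50 nM final. Fluorescence read at 0 and 15 min; concentration-response fitted with four-parameter Hill equation.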

[10] = target: M-phase phosphoprotein 8 (Homo sapiens) (UniProt Q99549); test: qHTS Validation Assay for Inhibitors for MPP8 Chromodomain Interactions with Methylated Histone Tails (AID 488949);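 note: AlphaScreen signal from MPP8 chromodomain bound to biotinylated H3K9me3 peptide; top concentration of the series differs between compounds; nearly all actives have a fitted effect of over 55% in size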
M-phase phosphoprotein 8 (Homo sapiens), sequence (Q99549 whole entry, looked up): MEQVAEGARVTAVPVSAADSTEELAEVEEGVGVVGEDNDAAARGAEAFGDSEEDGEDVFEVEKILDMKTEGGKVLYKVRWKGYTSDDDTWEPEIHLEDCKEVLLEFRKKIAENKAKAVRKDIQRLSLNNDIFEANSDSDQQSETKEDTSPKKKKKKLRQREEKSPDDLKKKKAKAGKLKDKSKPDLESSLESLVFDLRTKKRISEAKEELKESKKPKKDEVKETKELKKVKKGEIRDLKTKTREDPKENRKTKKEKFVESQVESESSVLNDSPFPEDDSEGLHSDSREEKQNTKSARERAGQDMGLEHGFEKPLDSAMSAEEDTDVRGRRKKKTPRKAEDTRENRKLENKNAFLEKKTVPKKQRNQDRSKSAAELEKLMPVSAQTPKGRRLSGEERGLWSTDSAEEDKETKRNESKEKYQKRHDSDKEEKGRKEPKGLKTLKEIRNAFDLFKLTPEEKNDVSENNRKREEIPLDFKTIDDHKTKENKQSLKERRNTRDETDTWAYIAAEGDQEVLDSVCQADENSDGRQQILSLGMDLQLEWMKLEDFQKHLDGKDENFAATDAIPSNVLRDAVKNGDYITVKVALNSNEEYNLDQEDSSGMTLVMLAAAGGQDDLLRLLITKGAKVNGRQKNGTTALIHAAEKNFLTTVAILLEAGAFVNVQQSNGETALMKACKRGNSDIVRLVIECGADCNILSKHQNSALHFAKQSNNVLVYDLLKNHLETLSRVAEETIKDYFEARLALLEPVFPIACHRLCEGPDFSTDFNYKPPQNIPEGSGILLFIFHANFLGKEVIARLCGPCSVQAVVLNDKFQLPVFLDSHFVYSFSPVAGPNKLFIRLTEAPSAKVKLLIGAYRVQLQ
Method in brief: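 Disruption of the preformed MPP8–trimethyl-H3K9 peptide complex (both 50 nM, 30 min, RT) is measured after 30 min compound exposure, using AlphaScreen proximity beads; aurintricarboxylic acid titration serves as plate control.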

[11] = target: Chromobox protein homolog 1 (Homo sapiens) (UniProt P83916); test: qHTS Validation Assay for Inhibitors of HP1-beta Chromodomain Interactions with Methylated Histone Tails (AID 488953); note: nearly all actives have a fitted effect of over 50% in size; note: potency is the fitted concentration of half-maximal effect
Chromobox protein homolog 1 (Homo sapiens), sequence (P83916 whole entry, looked up): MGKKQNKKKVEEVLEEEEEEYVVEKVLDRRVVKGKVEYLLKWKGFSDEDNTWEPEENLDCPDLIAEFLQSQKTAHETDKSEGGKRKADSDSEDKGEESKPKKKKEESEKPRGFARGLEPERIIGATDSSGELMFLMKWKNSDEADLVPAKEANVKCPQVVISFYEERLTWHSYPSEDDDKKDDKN
Method in brief: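 Measured as loss of AlphaScreen luminescence from streptavidin donor and nickel acceptor beads (10 ug/mL final) bridging HP1-beta and biotin-H3(1-18)K9me3, each 50 nM. Compounds met the preassembled complex for 30 min at RT.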

[12] = target: Methanococcus maripaludis chaperonin (MmCpn) (UniProt Q6LX38); test: High-Throughput Screening for Modulators of Cytosolic Chaperonin Activity: MmCpn Primary Screen (AID 488978);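 note: 50 nM MmCpn enzyme hydrolysing 30 µM ATP at 37 °C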
Method in brief: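 Measures ATPase turnover of the M. maripaludis chaperonin (50 nM final) against 30 uM ATP over 10 min at 37C, with compound added 5 min beforehand at room temperature. ADP is quantified by HTRF immunodetection.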

[13] = Quantitative high throughput screen for delayed death inhibitors of the malarial parasite plastid, 96 hour incubation (AID 488745); note: nearly all actives have a fitted effect of over 70% in size; note: potency is the fitted concentration of half-maximal effect
Method in brief: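 Growth of reporter-bearing P. falciparum in red cells is measured after 96 h with compound, covering two erythrocytic cycles. Luminescence from the integrated luciferase serves as the growth signal.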

[14] = Quantitative high throughput screen for delayed death inhibitors of the malarial parasite plastid, 48 hour incubation (AID 488752); note: nearly all actives have a fitted effect of over 65% in size; note: potency is the fitted concentration of half-maximal effect
Method in brief: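 One parasite generation (48 h, 37 C, 5% CO2) of luciferase-reporter P. falciparum in erythrocytes is run with test compound; decreased luminescence indicates inhibited growth.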

[15] = target: Thioredoxin reductase 1, cytoplasmic (Rattus norvegicus) (UniProt O89049); test: qHTS Assay for Substrates of Mammalian Selenoprotein Thioredoxin Reductase 1 (TrxR1) (AID 488772);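 note: NADPH fluorescence in the first read after selenite addition and not the 8 min delta; series mostly up to about 57 µM; a drop in NADPH fluorescence below the no-compound background marks a TrxR1 substrate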
Thioredoxin reductase 1, cytoplasmic (Rattus norvegicus), sequence (O89049 whole entry, looked up): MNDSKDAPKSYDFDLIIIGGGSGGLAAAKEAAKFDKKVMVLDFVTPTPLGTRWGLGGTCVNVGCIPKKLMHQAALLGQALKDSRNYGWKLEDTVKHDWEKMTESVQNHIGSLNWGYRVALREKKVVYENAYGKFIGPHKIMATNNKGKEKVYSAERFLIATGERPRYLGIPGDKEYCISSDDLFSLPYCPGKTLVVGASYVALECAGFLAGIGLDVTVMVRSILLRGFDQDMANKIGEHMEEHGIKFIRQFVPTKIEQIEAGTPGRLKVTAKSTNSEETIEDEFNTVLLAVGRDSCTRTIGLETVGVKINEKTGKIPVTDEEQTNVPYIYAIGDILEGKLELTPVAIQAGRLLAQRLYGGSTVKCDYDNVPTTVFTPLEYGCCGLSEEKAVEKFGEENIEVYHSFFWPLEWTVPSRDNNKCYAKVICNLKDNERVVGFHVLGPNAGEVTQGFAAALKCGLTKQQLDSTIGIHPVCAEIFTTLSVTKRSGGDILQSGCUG
Method in brief: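 Quantitative HTS in Tris-HCl buffer at pH 7.5 with EDTA and Tween-20, using rat TrxR1, 400 uM NADPH and 400 uM selenite (final). A fall in initial NADPH fluorescence relative to background marked substrate behaviour.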

[16] = target: Transient receptor potential cation channel subfamily V member 1 (Homo sapiens) (UniProt Q8NER1); test: HTS Assay for Compounds that Act as Enhancers of the Vanilloid Receptor 1 (AID 488979)
Method in brief: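 TRPV1 cells loaded with Fluo-8 calcium dye; compound added and Ca2+ signal (ex 480/em 520 nm) followed 3 min, then capsaicin at EC20 added and read 2 more min to detect enhancement.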

[17] = target: Thyrotropin receptor (Homo sapiens) (UniProt P16473); test: qHTS Assay for Antagonists of the Thyroid Stimulating Hormone Receptor (AID 488980); note: series mostly up to about 58 µM
Thyrotropin receptor (Homo sapiens), sequence (P16473 whole entry, looked up): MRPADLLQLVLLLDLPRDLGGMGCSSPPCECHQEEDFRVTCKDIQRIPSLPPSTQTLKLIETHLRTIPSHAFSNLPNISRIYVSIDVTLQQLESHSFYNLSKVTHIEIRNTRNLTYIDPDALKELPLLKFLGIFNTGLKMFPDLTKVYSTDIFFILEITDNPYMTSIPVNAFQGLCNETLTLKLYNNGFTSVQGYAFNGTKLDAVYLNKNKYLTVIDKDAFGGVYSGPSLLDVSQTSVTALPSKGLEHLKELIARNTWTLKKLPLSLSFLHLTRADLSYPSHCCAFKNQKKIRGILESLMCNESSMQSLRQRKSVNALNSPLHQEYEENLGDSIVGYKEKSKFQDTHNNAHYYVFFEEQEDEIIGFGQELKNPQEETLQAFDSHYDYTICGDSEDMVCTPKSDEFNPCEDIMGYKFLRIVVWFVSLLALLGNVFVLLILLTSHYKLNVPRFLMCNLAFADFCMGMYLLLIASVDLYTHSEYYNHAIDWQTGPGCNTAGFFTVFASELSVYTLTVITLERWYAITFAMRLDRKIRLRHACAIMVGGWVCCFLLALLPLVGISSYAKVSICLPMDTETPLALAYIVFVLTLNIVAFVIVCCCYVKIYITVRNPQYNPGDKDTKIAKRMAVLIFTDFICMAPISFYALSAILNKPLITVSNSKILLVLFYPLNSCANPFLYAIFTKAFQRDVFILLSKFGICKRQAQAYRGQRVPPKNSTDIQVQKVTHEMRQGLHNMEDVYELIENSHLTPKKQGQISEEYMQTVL
Method in brief: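 Cells expressing human TSHR (HEK293) are dispensed in HBSS/HEPES containing 70 uM RO 20-1724, compound is added, then TSH at EC80 (4 nM final). Antibody in lysis buffer follows, 30 minutes at room temperature before HTRF detection.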

[18] = target: D(1A) dopamine receptor (Homo sapiens) (UniProt P21728); test: HTS Assay for Allosteric Agonists of the Human D1 Dopamine Receptor: Primary Screen for Agonists (AID 488981)
Method in brief: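 Tetracycline-induced HEK293 Trex D1 cells with forced coupling to calcium, loaded with no-wash calcium dye; kinetic fluorescence read 180 s after compound addition for agonism, then a further 180 s after an EC20 dopamine challenge for potentiation.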

[19] = Validation screen for small molecules that induce DNA re-replication in MCF 10A normal breast cells (AID 463097); note: nearly all actives have a fitted effect of over 60% in size
Method in brief: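 DNA re-replication was detected as a rise in nuclei with elevated Hoechst fluorescence after a 48 hr compound exposure of MCF 10A cells at 37 C.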

[20] = target: Thioredoxin reductase 1, cytoplasmic (Rattus norvegicus) (UniProt O89049); test: qHTS Assay for Inhibitors of Mammalian Selenoprotein Thioredoxin Reductase 1 (TrxR1) (AID 488773); details: Potency: inhibition;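 note: drop in NADPH fluorescence over an 8 min run after selenite addition; series mostly up to about 57 µM; nearly all actives have a fitted effect of over 40% in size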
Method in brief: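 Steps: enzyme (90 nM) plus NADPH (400 uM final), 5 min at ~22 deg C; compound added, 15 min; selenite (400 uM final) added; fluorescence followed for 8 min. Concentration-response curves derived from the normalized delta values.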

Measured: Potency

CO/N=C(\C(=O)N[C@@H]1C(=O)N2C(C(=O)O)=C(COC(C)=O)CS[C@H]12)c1csc(N)n1
inactive: [1] | [2] | [3] | [4] | [5] | [6] | [7] | [9] | [10] | [12]
active: [8] 8.49 µM | [11] 50.1 µM

CCCCCCCC/C=C\CCCCCCCC(=O)NCCO
active: [13] 2.94 µM | [14] 2.62 µM
not listed: [19] | [20]
inactive: all other assays above

O=C(O)c1cc([N+](=O)[O-])ccc1NCCCc1ccccc1
not listed: [4] | [6] | [8]
inactive: all other assays above

CN1C2CC(OC(=O)[C@H](CO)c3ccccc3)CC1C1OC12 (some centres undefined)
inactive: [1] | [2] | [3] | [4] | [5] | [6] | [7] | [8] | [20] | [11] | [12]

CC(C)Cc1ccc([C@H](C)C(=O)O)cc1
not listed: [3] | [8] | [9] | [16] | [18]
inactive: all other assays above

CCN(CC)c1ncnc2c1ncn2[C@@H]1O[C@H](COP(=O)(O)OP(=O)(O)C(Br)(Br)P(=O)(O)O)[C@@H](O)[C@H]1O
not listed: [10] | [13] | [14] | [16] | [17] | [19]
inactive: all other assays above

Cc1cc(NC(=O)Nc2ccc3c(ccn3C)c2)sn1
not listed: [6] | [8] | [11] | [14]
inactive: all other assays above

NCCCCCCCCCCN
not listed: [4] | [8] | [10] | [18]
inactive: all other assays above
